Assay results as given in PubChem BioAssay AID504621 (Broad Institute, 2011).
The whole screen tested about 310,000 compounds, of which about 970 (0.31%) were called active.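 Rule for the calls: active = every replicate shows inhibition above about 80%, whatever the replicate mean (limit read from the data); inconclusive = mean inhibition reaches the set limit but some replicate falls short; inactive = the rest.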 Only a selection was taken, and actives are over-represented in it overall.

Test: growth inhibition of PfHsp90-expressing yeast, primary screen, antimalarial PfHsp90 inhibitor project, S. cerevisiae, BacTiter-Glo luminescence, single point, set 2 (AID 504621);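 note: yeast relying on Plasmodium falciparum Hsp90 in place of its own; 0% = DMSO neutral controls and 100% = 20 µM radicicol positive controls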
Details: BacTiter-Glo ATP, 48 h, at 9.4 µM, hits give high values, yeast lacking PDR1 and PDR3 efflux regulators
For `COc1ccccc1NC(=O)N(O)C1(C#N)CCCCC1`, the inhibition was -17.6% (inactive). For `O=S(=O)(NC1CC1)c1ccc(Cl)cc1`, the inhibition was -7.47% (inactive). For `Cc1ccc2nc(-c3ccncc3)cc(C(=O)Nc3ccncc3)c2c1`, the inhibition was -8.61% (inactive). With `Cc1cccnc1NC(=O)c1cccc(S(=O)(=O)N2CCN(c3ccc(F)cc3)CC2)c1` the inhibition was -4.19% (inactive). For `COCC(=O)N(C)[C@H]1C[C@H]2c3cc(Oc4ccccc4C)ccc3CCN2C(=O)[C@H]1[C@H](C)O`, the inhibition was -8.3% (inactive). With `OCC1(CO)CC2(C1)CC(CO)(CO)C2` the inhibition was 6.26% (inactive). For `COC(=O)Cn1cc(/C=C/[N+](=O)[O-])c2ccccc21`, the inhibition was -17% (inactive). For `O=C1/C(=C\c2ccc([N+](=O)[O-])cc2)CS(=O)(=O)C/C1=C/c1ccc([N+](=O)[O-])cc1`, the inhibition was 104% (active). With `CC1(C)C(=O)CCC2(C)C1=CCC1C2C(=O)CC2(C)C1CCC2(O)C(=O)CO` (configuration not stated) the inhibition was 20.2% (inactive). With `CC(C)OC(=O)c1ccc(NCc2cc(O)ccc2O)cc1Cl` the inhibition was 121% (active). With `S=c1[nH]nc(-c2cc(-c3ccccc3)n[nH]2)n1/N=C/c1c2ccccc2cc2ccccc12` the inhibition was -28.2% (inactive). In the case of `O=C(c1ccc(-c2ccccc2)cc1)C1CCCN(C(=O)c2cncs2)C1` (configuration not stated), the inhibition is reported as 90.2% (active). With `Oc1c(CN2CCN(c3ccc(F)cc3)CC2)cc(Cl)c2cccnc12` the inhibition was 136% (active). With `CC(C)(C)OC(=O)N(Cc1ccccc1)Cc1ccc(OCc2cccc(NC(=O)c3ccccc3)c2)cc1` the inhibition was 25% (inactive). With `O=C(/C(=C/c1cccc(Cl)c1)c1nc2ccccc2[nH]1)c1ccccc1` the inhibition was 86.9% (active). For `O=C(O)C(CCc1ccccn1)c1ccccc1` (configuration not stated), the inhibition was -16% (inactive). With `COc1ccc(Nc2ccc3ccccc3c2)cc1` the inhibition was -39% (inactive). In the case of `COc1ccc(C(C[N+](=O)[O-])n2nc(C)cc2C)cc1` (configuration not stated), the inhibition is reported as 104% (active). With `Cc1ccc(S(=O)(=O)N2CCN(C(=O)COC(=O)/C=C/c3cccc(Cl)c3)CC2)c(C)c1` the inhibition was 4.86% (inactive). For `CSCCC(NC(=O)COc1ccccc1)C(=O)OCc1ccc(Cl)cc1` (configuration not stated), the inhibition was 6.52% (inactive). For `O=C(/C=C/c1cccc([N+](=O)[O-])c1)N1CCN(Cc2ccccc2)CC1`, the inhibition was 0.555% (inactive). In the case of `COc1ccc(C(=O)/C=C/c2ccc(OC3CSC3)cc2)cc1`, the inhibition is reported as 12.6% (inactive). In the case of `CN(CCc1ccccc1)C(=O)c1cccc(NC(=O)Cc2cccc(NC(=O)C3CCCN(C(=O)C4CCC4)C3)c2)c1` (configuration not stated), the inhibition is reported as 10.6% (inactive). With `c1ccc(C(=NNc2nc3ccccc3s2)c2ccccn2)cc1` the inhibition was 108% (active). For `COc1ccc(C(=O)Nc2cccc(/C=C(/CCC(=O)O)c3nc4ccccc4s3)c2)cc1`, the inhibition was -6.48% (inactive). With `O=S(=O)(NC1CCCCC1N1CCCCC1)c1ccc(Cl)cc1` (configuration not stated) the inhibition was -25% (inactive). For `Fc1ccccc1COc1cccc2cccnc12`, the inhibition was 5.74% (inactive). With `Cc1c(NS(=O)(=O)c2cccc(C(=O)Nc3ccc(SC(F)F)cc3)c2)c(=O)n(-c2ccccc2)n1C` the inhibition was -2.76% (inactive). In the case of `O=S(=O)(NC1CC2CCC1C2)c1ccc(Cl)cc1` (configuration not stated), the inhibition is reported as 104% (active). In the case of `O=C(Nc1ccc(Cl)cc1)Nc1nnc(/C=C/c2ccccc2)s1`, the inhibition is reported as 8.47% (inactive). In the case of `Cc1cc(NC(=O)C(C)SCC(=O)Nc2cccc(S(=O)(=O)N3CCCCCC3)c2)no1` (configuration not stated), the inhibition is reported as -41.5% (inactive). In the case of `COc1cccc2oc(CCc3ccccc3)cc(=O)c12`, the inhibition is reported as 8.03% (inactive). With `O=C1C=CC(=O)N1c1ccc(N2CCCCC2)cc1` the inhibition was 109% (active). For `NC(=O)C1CCN(C(=O)c2cc(S(=O)(=O)N3CCN(c4ccccc4)CC3)ccc2Cl)CC1`, the inhibition was -2.95% (inactive). For `CN(O)C(=S)c1ccccc1`, the inhibition was 104% (active). In the case of `CC(C)N(C(=O)[C@H]1C[C@H](CC(=O)NC(C)(C)C)C(=O)N2CCc3c([nH]c4ccc(Cl)cc34)[C@]12C)C(C)C`, the inhibition is reported as 21.3% (inactive). For `O=C(NC1=CC(=O)c2ccccc2C1=O)c1ccccc1`, the inhibition was 54.3% (inactive). In the case of `N#CC1=C(N)Oc2cc(N)ccc2C1c1ccccc1` (configuration not stated), the inhibition is reported as -6.35% (inactive). For `COC(=O)CC(CC(=O)OC)n1cccc1`, the inhibition was 10.4% (inactive). With `Cc1cc([N+](=O)[O-])ccc1NS(=O)(=O)c1ccccc1` the inhibition was -35.7% (inactive). With `COc1ccc(Cn2cc(CN3CCS(=O)(=O)N(Cc4ccc(-c5cccc(Cl)c5)cc4)C(C)C3=O)nn2)cc1` (configuration not stated) the inhibition was -24.7% (inactive). In the case of `CCOC(=O)CCC(NC(=O)c1ccc(CNc2nc3cc(C(F)(F)F)ccc3nc2C(=O)OCC)cc1)C(=O)OCC` (configuration not stated), the inhibition is reported as -2.78% (inactive). In the case of `CC(=O)Oc1ccc(OC(C)=O)c2c1C1C=CC2CC1`, the inhibition is reported as -4.99% (inactive). For `Cc1ccc2nc(Nc3ccccc3)cc(C)c2c1`, the inhibition was -1.32% (inactive). For `CCCCCCCCCCOC(=O)Cn1c(COc2cccc(OC)c2)[n+](C)c2ccccc21`, the inhibition was -14.9% (inactive). In the case of `CCCCC(=O)NC(c1ccc(OC)c(OC)c1)c1ccc2cccnc2c1O` (configuration not stated), the inhibition is reported as 25.2% (inactive). For `Oc1c(Cl)cc(Cl)c(Cl)c1Cc1c(O)c(Cl)cc(Cl)c1Cl`, the inhibition was 108% (active). With `CCCCN1CC(COc2ccccc2)Oc2cccc(F)c2S1(=O)=O` (configuration not stated) the inhibition was -1.66% (inactive). For `CN(C)S(=O)(=O)Oc1ccccc1C(=O)Nc1ccccc1Cl`, the inhibition was 15.5% (inactive). In the case of `CCCN(CCC)S(=O)(=O)c1cc2c(cc1Br)CCN2C(=O)CC`, the inhibition is reported as -17.7% (inactive). For `CC(C=Cc1ccccc1)=NNS(=O)(=O)c1ccc([N+](=O)[O-])cc1`, the inhibition was -1.29% (inactive). For `O=C(Nc1ccn(CCCNCc2ccc3[nH]ccc3c2)c(=O)n1)OCc1ccccc1`, the inhibition was -7.16% (inactive).
